Results filed as inconclusive are left out. Calls of active or inactive are those of the source. The calls were made as follows, unless noted: active = hit-call score of the fitted dose curve at least 0.9, where 1 is the maximum; inactive = score below 0.9.

This is an account of results in PubChem BioAssay (EPA / NIEHS).

Assay [1] addresses Paired box protein Pax-6 (Homo sapiens) (UniProt P26367). In words: ATG_Pax6_CIS: Attagene CIS-FACTORIAL HepG2 Assay for human Paired Box 6 (PAX6) (AID 2282956). Particulars: HepG2 CIS-FACTORIAL PAX6 reporter transcription, RNA readout; actives raise or lower the signal. The method, boiled down:
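Read-out is reporter transcript level, measured by RT-PCR with fluorescent primer extension and capillary electrophoresis after 24 h dosing of transfected HepG2 cells. Activity in either direction fitted relative to DMSO control.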

The nature of assay [2]: ATG_PXRE_CIS: Attagene CIS-FACTORIAL HepG2 Assay for human Pregnane X Receptor Element (PXRE) (AID 2282957). Conditions: HepG2 Attagene CIS-FACTORIAL PXRE reporter, mRNA; actives raise or lower the signal. The method, boiled down:
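Reporter transcripts under endogenous PXR-responsive cis-regulation quantified from total RNA of transfected HepG2 cells 24 h post-dosing, via RT-PCR with fluorescent primer extension and capillary electrophoresis. Gain or loss of signal fitted against DMSO baseline.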

Assay [3] is described as follows: ATG_RORE_CIS: Attagene CIS-FACTORIAL HepG2 Assay for human RAR-related Orphan Receptor Element (RORE) (AID 2282959). Conditions: HepG2 Attagene cis-factorial RORE reporter, mRNA; actives raise or lower the signal. An outline of the steps:
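Transient MRTU transfection of human HepG2 liver cells (FuGene 6); 24 h compound exposure; TriZol RNA, oligo(dT) RT, PCR, FAM labeling, HpaI cut, CE fragment analysis. DMSO = negative control/baseline.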

Assay [4] in a line: ATG_Sox_CIS: Attagene CIS-FACTORIAL HepG2 Assay for human SRY-box transcription factor (SOX) (AID 2282960). Particulars: HepG2 Attagene cis-factorial SOX reporter, mRNA; actives raise or lower the signal. An outline of the steps:
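Endogenous factor activity in human liver HepG2 cells carrying transfected cis-regulated reporter units. RNA taken 24 h post-dose, reverse-transcribed, PCR-amplified and sized by capillary electrophoresis. Gain or loss of signal fitted relative to DMSO.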

For assay [5], the target named is Transcription factor Sp1 (Homo sapiens) (UniProt P08047). In words: ATG_Sp1_CIS: Attagene CIS-FACTORIAL HepG2 Assay for human Specificity Protein 1 (Sp1) (AID 2282961). Particulars: HepG2 Sp1 cis-reporter transcription, actives raise or lower the signal. The method, boiled down:
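Transient MRTU-transfected HepG2, 24 h compound exposure. Total RNA → oligo(dT) RT → PCR of reporter → 6-FAM primer extension → HpaI digest → CE. Endpoint fitted both directions vs DMSO.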

The nature of assay [6]: ATG_SREBP_CIS: Attagene CIS-FACTORIAL HepG2 Assay for human Sterol Regulatory Element Binding (SREBP) (AID 2282962). Conditions: HepG2 Attagene cis-factorial SREBP reporter, mRNA; actives raise or lower the signal. An outline of the steps:
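Endogenous SREBP activity read as cis-element-driven reporter transcript in transiently transfected HepG2, 24 h post-dosing; quantified via RT-PCR plus capillary electrophoresis of fluorescent fragments. Gain or loss of signal fitted relative to DMSO baseline.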

Assay [7] deals with Signal transducer and activator of transcription 3 (Homo sapiens) (UniProt P40763). In words: ATG_STAT3_CIS: Attagene CIS-FACTORIAL HepG2 Assay for human Signal Transducer and Activator of Transcription 3 (STAT3) (AID 2282963). Particulars: HepG2, Attagene cis-factorial STAT3 reporter transcription; actives raise or lower the signal. The method, boiled down:
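Fluorescence intensity of 6-FAM-labelled reporter fragments, separated by capillary electrophoresis after RT-PCR, gave the signal. Cells were HepG2 transfected with cis-element reporter units and treated 24 h; fitting was bidirectional relative to DMSO.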

The nature of assay [8]: ATG_TA_CIS: Attagene CIS-FACTORIAL HepG2 Assay for human TA Basal Promoter (AID 2282964). Conditions: HepG2 Attagene CIS-factorial TA basal promoter reporter; actives raise or lower the signal. An outline of the steps:
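Multiplexed mRNA reporter assay, HepG2, 24 h. Reporter cDNA amplified, 6-FAM primer-extended, HpaI-cut, CE-sized; DMSO = negative control and baseline.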

A short description of assay [9]: ATG_TCF_b_cat_CIS: Attagene CIS-FACTORIAL HepG2 Assay for human T-Cell-Factor with beta-catenin (TCF/b-cat) (AID 2282965). Conditions: HepG2 TCF/beta-catenin cis-reporter transcription, actives raise or lower the signal. An outline of the steps: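 HepG2 cells transiently transfected with cis-promoter-driven multiplexed reporter units; reporter mRNA measured 24 h after dosing by RT-PCR, FAM labelling, HpaI digestion and capillary electrophoresis. Bidirectional fitting relative to DMSO baseline.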

Assay [10] can be described thus: ATG_TAL_CIS: Attagene CIS-FACTORIAL HepG2 Assay for human TAL Basal Promoter (AID 2282966).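 Also: background control endpoint measuring basal TAL promoter reporter mRNA not a specific factor.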 Particulars: HepG2 Attagene cis-factorial TAL promoter reporter; actives raise or lower the signal. An outline of the steps: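 Background-control endpoint: basal TAL promoter reporter transcripts in transiently transfected HepG2, measured 24 h after dosing. Read-out by RT-PCR with fluorescent primer extension and capillary electrophoresis; gain or loss of signal fitted relative to DMSO.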

A short description of assay [11]: ATG_TGFb_CIS: Attagene CIS-FACTORIAL HepG2 Assay for human Transforming Growth Factor (TGF) (AID 2282967). Conditions: HepG2 Attagene CIS TGFb reporter, mRNA transcription; actives raise or lower the signal. An outline of the steps:
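Transcript-level reporter readout: HepG2 transfectants, 24 h exposure, RNA to cDNA, reporter-specific PCR, fluorescent primer extension, capillary sizing against ROX standards. Gain- or loss-of-signal relative to DMSO.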

Assay [12] is described as follows: ATG_VDRE_CIS: Attagene CIS-FACTORIAL HepG2 Assay for human Vitamin D Receptor Element (VDRE) (AID 2282968). Conditions: HepG2 VDRE cis-reporter transcription, actives raise or lower the signal. An outline of the steps:
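Compounds were applied for 24 h to HepG2 cells transfected with promoter-regulated reporter units. Total RNA was reverse-transcribed, and reporter amplicons were fluorescently labelled and sized by capillary electrophoresis.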

Assay [13] deals with X-box-binding protein 1 (Homo sapiens) (UniProt P17861). In words: ATG_Xbp1_CIS: Attagene CIS-FACTORIAL HepG2 Assay for human X-box Binding Protein 1 (XBP1) (AID 2282972). Conditions: HepG2 XBP1 cis-element reporter, Attagene multiplex; actives raise or lower the signal. The method, boiled down: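 Reporter transcripts were quantified by RT-PCR with fluorescent primer extension and capillary electrophoresis after 24 h chemical exposure. Cells: transiently transfected HepG2 carrying cis-regulated reporter constructs; data fitted bidirectionally relative to DMSO.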
Sequence of X-box-binding protein 1 (Homo sapiens) (P17861 whole entry, looked up): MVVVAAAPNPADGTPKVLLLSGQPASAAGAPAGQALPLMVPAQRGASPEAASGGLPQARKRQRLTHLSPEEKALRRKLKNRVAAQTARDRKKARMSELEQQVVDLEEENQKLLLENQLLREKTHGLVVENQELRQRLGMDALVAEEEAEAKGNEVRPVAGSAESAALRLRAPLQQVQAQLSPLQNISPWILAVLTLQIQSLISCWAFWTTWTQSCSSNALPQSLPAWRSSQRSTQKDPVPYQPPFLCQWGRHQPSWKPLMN

The nature of assay [14]: ATG_M_19_TRANS: Attagene TRANS-FACTORIAL HepG2 Assay for M19 Transcription Factor (Internal Marker) (AID 2282974; active = hit-call score of the fitted dose curve at least 0.9, where 1 is the maximum). Conditions: HepG2 Attagene TRANS-FACTORIAL M19 internal marker reporter. The method, boiled down:
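Fluorescence of 6-FAM-labelled reporter cDNA fragments, separated by capillary electrophoresis, served as the readout. These derived from HepG2 cells carrying transfected GAL4-UAS reporter units after 24 h dosing, with DMSO as negative control.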

In assay [15] the target is Estrogen-related receptor gamma (Homo sapiens) (UniProt P62508). In words: ATG_ERRg_TRANS: Attagene TRANS-FACTORIAL HepG2 Assay for human Estrogen-Related Receptor gamma (ERRg) (AID 2282977; active = hit-call score of the fitted dose curve at least 0.9, where 1 is the maximum;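 also: hits increase reporter signal over DMSO so potencies reflect activators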). Conditions: HepG2 Attagene TRANS reporter, ERRg transactivation. The method, boiled down: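 Induction of reporter transcripts through a chimeric NR-Gal4 protein is quantified in transfected human HepG2 liver cells after 24 h chemical exposure, using RT-PCR with capillary electrophoresis detection and DMSO as baseline.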
Sequence of Estrogen-related receptor gamma (Homo sapiens) (P62508 whole entry, looked up, the tested form may be a part): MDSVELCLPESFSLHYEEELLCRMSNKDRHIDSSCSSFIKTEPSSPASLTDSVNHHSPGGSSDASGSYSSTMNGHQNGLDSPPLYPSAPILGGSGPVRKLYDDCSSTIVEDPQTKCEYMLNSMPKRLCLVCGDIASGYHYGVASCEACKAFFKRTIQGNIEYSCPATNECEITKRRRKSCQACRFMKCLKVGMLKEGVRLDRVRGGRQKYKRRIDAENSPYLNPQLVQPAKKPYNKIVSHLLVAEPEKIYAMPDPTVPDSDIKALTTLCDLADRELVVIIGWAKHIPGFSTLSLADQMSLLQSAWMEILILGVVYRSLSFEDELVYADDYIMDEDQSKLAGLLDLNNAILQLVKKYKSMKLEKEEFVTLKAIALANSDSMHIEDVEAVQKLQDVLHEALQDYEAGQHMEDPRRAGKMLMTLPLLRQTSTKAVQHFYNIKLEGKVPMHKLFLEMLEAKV

The target of assay [16] is Nuclear receptor subfamily 1 group I member 3 (Homo sapiens) (UniProt Q14994). In words: ATG_CAR_TRANS: Attagene TRANS-FACTORIAL HepG2 Assay for human Constitutive Androstane Receptor (CAR) (AID 2282969; active = hit-call score of the fitted dose curve at least 0.9, where 1 is the maximum;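 also: activators raise reporter mRNA above DMSO so AC50 marks induction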). Conditions: HepG2 Attagene TRANS-FACTORIAL CAR reporter. The method, boiled down:
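Transiently transfected HepG2, multiplex TRANS reporters (CAR-Gal4 chimera driving GAL4-UAS reporter). 24 h dosing. Readout: reporter transcript by RT-PCR + capillary electrophoresis, fluorescence intensity; positive direction vs DMSO.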

Assay [17] is described as follows: ATG_GAL4_TRANS: Attagene TRANS-FACTORIAL HepG2 Assay for GAL4 (Internal Marker) (AID 2282976; active = hit-call score of the fitted dose curve at least 0.9, where 1 is the maximum). Conditions: HepG2 Attagene TRANS GAL4 internal marker reporter. An outline of the steps: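 In transfected human HepG2 liver cells dosed 24 h, GAL4 reporter mRNA serves as a baseline marker. Detection by RT-PCR with fluorescent capillary electrophoresis, activity fitted upward relative to DMSO.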

For assay [18], the target named is Estrogen receptor (Homo sapiens) (UniProt P03372). In words: ATG_ERa_TRANS: Attagene TRANS-FACTORIAL HepG2 Assay for human Estrogen Receptor alpha (ERa) (AID 2282970; active = hit-call score of the fitted dose curve at least 0.9, where 1 is the maximum). Conditions: HepG2 Attagene TRANS ERa GAL4 reporter, mRNA. An outline of the steps:
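Reporter transcripts were measured 24 h after dosing by RT-PCR with fluorescent primer extension and capillary electrophoresis. The system is transiently transfected HepG2 expressing exogenous NR-Gal4 chimeras driving GAL4-UAS reporters; DMSO is the baseline.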

A short description of assay [19]: ATG_PPRE_CIS: Attagene CIS-FACTORIAL HepG2 Assay for human Peroxisome Proliferator-activated Response Element (PPRE) (AID 2282958). Particulars: HepG2 PPRE cis-element reporter, Attagene transcription factor profiling; actives raise or lower the signal. An outline of the steps: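 HepG2, transient MRTU transfection (cis promoter elements, endogenous TFs). 24 h dosing. RNA → oligo(dT) RT → PCR → 6-FAM primer extension → HpaI digest → CE. Bidirectional fit vs DMSO.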

Sequence of Paired box protein Pax-6 (Homo sapiens) (P26367 whole entry, looked up): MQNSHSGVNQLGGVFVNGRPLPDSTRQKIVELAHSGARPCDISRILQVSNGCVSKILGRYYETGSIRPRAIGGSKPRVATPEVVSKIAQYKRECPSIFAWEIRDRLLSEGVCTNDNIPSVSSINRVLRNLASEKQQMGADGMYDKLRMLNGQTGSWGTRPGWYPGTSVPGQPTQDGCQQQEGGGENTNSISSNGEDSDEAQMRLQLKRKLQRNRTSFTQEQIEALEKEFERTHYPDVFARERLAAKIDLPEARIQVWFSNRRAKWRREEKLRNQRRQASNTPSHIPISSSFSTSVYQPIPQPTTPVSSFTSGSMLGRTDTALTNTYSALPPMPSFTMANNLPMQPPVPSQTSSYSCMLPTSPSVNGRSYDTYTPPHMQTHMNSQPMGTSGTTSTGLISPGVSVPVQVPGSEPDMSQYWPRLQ
Sequence of Transcription factor Sp1 (Homo sapiens) (P08047 whole entry, looked up): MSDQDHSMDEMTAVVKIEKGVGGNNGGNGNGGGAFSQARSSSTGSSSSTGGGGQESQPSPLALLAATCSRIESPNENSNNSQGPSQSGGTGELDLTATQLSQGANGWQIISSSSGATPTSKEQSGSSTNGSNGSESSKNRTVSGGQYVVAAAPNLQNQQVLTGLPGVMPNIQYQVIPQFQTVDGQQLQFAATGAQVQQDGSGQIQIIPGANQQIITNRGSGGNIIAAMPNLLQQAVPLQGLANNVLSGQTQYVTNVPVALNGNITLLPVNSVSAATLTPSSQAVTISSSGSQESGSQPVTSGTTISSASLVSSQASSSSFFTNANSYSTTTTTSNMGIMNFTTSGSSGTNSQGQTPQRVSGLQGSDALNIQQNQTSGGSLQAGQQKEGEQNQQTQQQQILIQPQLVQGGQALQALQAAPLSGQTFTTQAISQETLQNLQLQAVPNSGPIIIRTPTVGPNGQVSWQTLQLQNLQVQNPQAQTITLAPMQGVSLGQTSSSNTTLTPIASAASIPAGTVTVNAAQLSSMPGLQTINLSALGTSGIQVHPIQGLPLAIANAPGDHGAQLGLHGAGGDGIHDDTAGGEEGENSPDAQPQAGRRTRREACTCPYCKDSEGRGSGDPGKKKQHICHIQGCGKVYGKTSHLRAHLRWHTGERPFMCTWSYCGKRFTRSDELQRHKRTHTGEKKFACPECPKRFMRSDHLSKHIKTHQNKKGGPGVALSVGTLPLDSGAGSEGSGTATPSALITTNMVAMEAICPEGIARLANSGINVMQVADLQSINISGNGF
Sequence of Signal transducer and activator of transcription 3 (Homo sapiens) (P40763 whole entry, looked up, the tested form may be a part): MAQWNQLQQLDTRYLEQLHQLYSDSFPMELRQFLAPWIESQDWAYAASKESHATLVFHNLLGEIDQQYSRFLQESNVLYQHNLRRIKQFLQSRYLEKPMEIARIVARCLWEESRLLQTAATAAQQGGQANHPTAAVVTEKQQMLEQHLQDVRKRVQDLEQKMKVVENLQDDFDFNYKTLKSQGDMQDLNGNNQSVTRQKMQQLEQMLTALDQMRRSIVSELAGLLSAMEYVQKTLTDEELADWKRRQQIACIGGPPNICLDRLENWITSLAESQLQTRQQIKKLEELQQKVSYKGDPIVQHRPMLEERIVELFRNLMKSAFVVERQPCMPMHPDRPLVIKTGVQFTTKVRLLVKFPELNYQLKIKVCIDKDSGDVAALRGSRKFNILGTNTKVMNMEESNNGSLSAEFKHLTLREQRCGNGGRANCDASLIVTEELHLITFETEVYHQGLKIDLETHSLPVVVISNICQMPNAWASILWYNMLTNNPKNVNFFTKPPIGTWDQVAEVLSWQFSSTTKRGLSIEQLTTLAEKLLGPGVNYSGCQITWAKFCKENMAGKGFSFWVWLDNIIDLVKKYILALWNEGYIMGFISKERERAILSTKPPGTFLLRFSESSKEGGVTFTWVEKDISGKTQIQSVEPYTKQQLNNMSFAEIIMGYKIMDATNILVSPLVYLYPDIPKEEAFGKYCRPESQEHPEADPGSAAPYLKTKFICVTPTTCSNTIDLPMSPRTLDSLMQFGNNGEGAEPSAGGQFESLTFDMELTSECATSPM
Sequence of Nuclear receptor subfamily 1 group I member 3 (Homo sapiens) (Q14994 whole entry, looked up, the tested form may be a part): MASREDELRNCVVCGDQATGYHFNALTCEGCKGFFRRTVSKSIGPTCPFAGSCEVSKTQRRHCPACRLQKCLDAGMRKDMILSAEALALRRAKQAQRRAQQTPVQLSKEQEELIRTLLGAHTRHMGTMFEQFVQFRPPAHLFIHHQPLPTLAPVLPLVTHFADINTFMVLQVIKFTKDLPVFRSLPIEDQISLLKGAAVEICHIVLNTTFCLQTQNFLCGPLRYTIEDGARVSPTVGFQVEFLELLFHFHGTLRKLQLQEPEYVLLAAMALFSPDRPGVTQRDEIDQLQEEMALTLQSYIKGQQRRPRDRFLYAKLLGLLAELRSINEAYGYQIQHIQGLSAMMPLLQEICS
Sequence of Estrogen receptor (Homo sapiens) (P03372 whole entry, looked up, the tested form may be a part): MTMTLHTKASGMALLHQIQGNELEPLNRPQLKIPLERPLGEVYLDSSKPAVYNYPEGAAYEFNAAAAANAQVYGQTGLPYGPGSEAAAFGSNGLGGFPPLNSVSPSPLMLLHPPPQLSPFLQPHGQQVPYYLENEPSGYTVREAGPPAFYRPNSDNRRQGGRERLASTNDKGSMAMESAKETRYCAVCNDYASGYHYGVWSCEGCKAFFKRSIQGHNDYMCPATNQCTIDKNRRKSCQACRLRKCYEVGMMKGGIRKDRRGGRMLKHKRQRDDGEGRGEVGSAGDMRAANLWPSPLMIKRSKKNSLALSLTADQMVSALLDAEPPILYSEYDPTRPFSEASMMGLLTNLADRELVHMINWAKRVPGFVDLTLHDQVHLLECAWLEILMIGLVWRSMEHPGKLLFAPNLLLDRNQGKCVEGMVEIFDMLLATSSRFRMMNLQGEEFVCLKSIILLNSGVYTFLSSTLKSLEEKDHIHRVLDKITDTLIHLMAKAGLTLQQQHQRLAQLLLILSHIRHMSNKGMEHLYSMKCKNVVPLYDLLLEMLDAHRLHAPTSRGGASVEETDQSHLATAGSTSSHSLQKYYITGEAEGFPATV

Broadly, the AC50 is the midpoint of the concentration-response curve, whichever way the signal moves. For the compound `Oc1ccc2ccc3cccc4ccc1c2c34`, the call in [1], in assay [3], in [4], in assay [5], in [6] and in assay [7] was inactive. In addition, the compound was classed as inactive in assay [8], in [9], in assay [10], in [11], in assay [12] and in assay [13]. The call in assay [14] was inactive. Also, in [2], the half-maximal activity concentration (AC50) is 13 µM (active).

For the compound `Cc1ccc(N=C=O)cc1N=C=O`, the call in assay [1], in assay [2], in assay [3], in [4], in [5] and in [6] was inactive. Further, the outcome in [7], in assay [8], in assay [9], in assay [10], in assay [11] and in assay [12] was inactive. Moreover, the compound was called inactive in [13] and in [15].

As for `CCC(C)c1ccc(O)cc1` (centres undefined), the result in assay [1], in assay [3], in [4], in assay [5], in [7] and in [8] was inactive. Also, the call in assay [9], in [10], in [11], in assay [16], in assay [14] and in assay [17] was inactive. For the same compound, the result in assay [15] was inactive. The AC50 in assay [2] is 26.5 µM (active); in [6], 163 µM (active); in assay [13], 51.8 µM (active).

With `CCCSC(=O)N(CCC)CCC`, the outcome in assay [1], in assay [3], in [4], in [5], in assay [6] and in [7] was inactive. The compound was classed as inactive in assay [8], in assay [9], in assay [10], in assay [11], in [12] and in [16]. The outcome in assay [13] and in [17] was inactive. The concentration at half-maximal activity (AC50) in [2] is 27.1 µM (active).

Take `c1ccc(NNc2ccccc2)cc1`: the outcome in assay [1], in assay [2], in assay [3], in [4], in [5] and in [6] was inactive. Besides, the outcome in [7], in [8], in assay [9], in [10], in assay [11] and in assay [12] was inactive. Further, the call in assay [13] and in [14] was inactive.

`c1ccc2c(c1)oc1ccccc12`: the outcome in assay [1], in assay [2], in assay [4], in [5], in [6] and in assay [7] was inactive. The call in [8], in assay [9], in [10], in assay [11], in assay [12] and in assay [16] was inactive. For the same compound, the result in [13] and in assay [17] was inactive.

As to `CCCCCOC(=O)c1ccccc1C(=O)OCCCCC`, the outcome in [1], in [3], in assay [4], in assay [5], in assay [6] and in assay [7] was inactive. Moreover, the compound was classed as inactive in assay [8], in assay [9], in assay [10], in [11], in assay [16] and in assay [18]. Also, the result in [13] and in assay [17] was inactive. The results for the AC50 in [2] and in [12] were 27.3 µM (active) and 89.8 µM (active), respectively.

Regarding `CCCCCCCCOC(=O)c1ccc(C(=O)OCCCCCCCC)c(C(=O)OCCCCCCCC)c1`, the result in assay [1], in assay [2], in [19], in [4], in assay [5] and in assay [6] was inactive. Moreover, the result in [7], in [8], in assay [9], in assay [10], in assay [11] and in [13] was inactive. Also, the call in [14] was inactive.

For `C=CCc1ccc2c(c1)OCO2`, the compound was called inactive in [1], in assay [2], in assay [3], in [4], in assay [5] and in [6]. Moreover, the call in [7], in assay [8], in [9], in assay [10], in [11] and in assay [12] was inactive. Further, the call in assay [13] was inactive.

Take `CCOc1cccc(C2(N3CCN(c4ccccc4)CC3)CCC(C)CC2)c1` (centres undefined): the call in assay [1], in [2], in assay [3], in assay [4], in [5] and in assay [6] was inactive. The compound was called inactive in assay [7], in assay [8], in [9], in assay [10], in assay [11] and in [12]. The compound was called inactive in assay [18], in assay [13] and in assay [17].
